Test results published in PubChem BioAssay AID1159580 (chemical genetic matrix, 2015).
The campaign covered roughly 5,500 compounds. About 2,000 (36%) were called active. About 18% were inconclusive and are not listed. No stated cut-off is given here; in the data, active means normalized growth mostly below about 0.91 (no sharp cut-off); inconclusive means no clear call, values can overlap the other calls; inactive means mostly above about 0.92. The list shows a part of the results.

Assay: chemical genetic growth profiling, strain panel (AID 1159580);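 further: tested at 20 µM; growth read once vehicle control cultures reached saturation at 30 °C; 1 = growth at the plate median or of vehicle wells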
Details: S. cerevisiae deletion strains, growth OD

Measured: normalized growth

COc1ccc2c(c1)CCC1C2CCC2(C)C1C[C@@H](O)C2O (stereo not given in full)
inactive: locus YAL013W, strain DEP1, stronger effect = lower value 1 | locus YAL021C, strain ccr4, stronger effect = lower value 0.947 | locus YAL030W, strain snc1, stronger effect = lower value 1 | locus YBL061C, strain skt5, stronger effect = lower value 1 | locus YBR009C, strain hhf1, stronger effect = lower value 0.917 | locus YBR021W, strain FUR4, stronger effect = lower value 1.08 | locus YBR023C, strain chs3, stronger effect = lower value 0.988 | locus YBR171W, strain sec66, stronger effect = lower value 0.983 | locus YBR229C, strain ROT2, stronger effect = lower value 1.02 | locus YBR231C, strain swc5, stronger effect = lower value 1.01 | locus YBR279W, strain paf1, stronger effect = lower value 0.992 | locus YCL011C, strain gbp2, stronger effect = lower value 0.977 | locus YCL016C, strain dcc1, stronger effect = lower value 0.949 | locus YCL029C, strain bik1, stronger effect = lower value 0.993 | locus YCL061C, strain MRC1, stronger effect = lower value 0.985 | locus YCL069W, strain vba3, stronger effect = lower value 1 | locus YCR088W, strain abp1, stronger effect = lower value 0.998 | locus YDL005C, strain med2, stronger effect = lower value 1.01 | locus YDL035C, strain GPR1, stronger effect = lower value 0.962 | locus YDL040C, strain nat1, stronger effect = lower value 0.993 | locus YDL074C, strain BRE1, stronger effect = lower value 0.95 | locus YDL101C, strain DUN1, stronger effect = lower value 1.02 | locus YDL134C, strain PPH21, stronger effect = lower value 0.952 | locus YDL185W, strain tfp1, stronger effect = lower value 0.992 | locus YDL192W, strain arf1, stronger effect = lower value 0.997 | locus YDR001C, strain nth1, stronger effect = lower value 1.01 | locus YDR069C, strain doa4, stronger effect = lower value 0.992 | locus YDR101C, strain arx1, stronger effect = lower value 0.987 | locus YDR137W, strain rgp1, stronger effect = lower value 0.854 | locus YDR150W, strain NUM1, stronger effect = lower value 1.01 | locus YDR159W, strain sac3, stronger effect = lower value 0.966 | locus YDR162C, strain NBP2, stronger effect = lower value 0.978 | locus YDR195W, strain ref2 1.1 | locus YDR297W, strain sur2, stronger effect = lower value 1 | locus YDR318W, strain mcm21, stronger effect = lower value 0.991 | locus YDR334W, strain swr1, stronger effect = lower value 1 | locus YDR335W, strain msn5, stronger effect = lower value 0.997 | locus YDR388W, stronger effect = lower value 0.99 | locus YDR502C, strain sam2, stronger effect = lower value 0.997 | locus YEL003W, strain gim4, stronger effect = lower value 0.992 | locus YEL037C, strain rad23, stronger effect = lower value 1 | locus YEL061C, strain CIN8 (second series), stronger effect = lower value 1.01 | locus YEL061C, strain CIN8, stronger effect = lower value 1.01 | locus YER015W, strain faa2, stronger effect = lower value 0.996 | locus YER016W, strain bim1, stronger effect = lower value 0.979 | locus YER110C, stronger effect = lower value 0.983 | locus YER111C, strain swi4, stronger effect = lower value 0.984 | locus YER155C, strain BEM2, stronger effect = lower value 1.02 | locus YER167W, strain BCK2, stronger effect = lower value 0.999 | locus YFR010W, strain ubp6, stronger effect = lower value 1 | locus YGL078C, strain dbp3, stronger effect = lower value 0.997 | locus YGL086W, strain mad1, stronger effect = lower value 0.991 | locus YGL167C, strain pmr1, stronger effect = lower value 1 | locus YGL173C, strain kem1, stronger effect = lower value 0.949 | locus YGL227W, strain vid30, stronger effect = lower value 1 | locus YGL240W, strain doc1, stronger effect = lower value 0.944 | locus YGL248W, strain PDE1, stronger effect = lower value 1 | locus YGR135W, strain pre9, stronger effect = lower value 0.961 | locus YGR252W, strain gcn5, stronger effect = lower value 0.774 | locus YHR013C, strain ard1, stronger effect = lower value 0.906 | locus YHR027C, strain rpn1, stronger effect = lower value 1.01 | locus YHR030C, strain SLT2, stronger effect = lower value 1.01 | locus YHR079C, strain IRE1 (second series), stronger effect = lower value 0.992 | locus YHR094C, strain hxt1, stronger effect = lower value 0.992 | locus YHR129C, strain ARP1, stronger effect = lower value 1.01 | locus YHR142W, strain chs7, stronger effect = lower value 0.925 | locus YHR200W, strain rpn10, stronger effect = lower value 0.993 | locus YIL066C, strain RNR3, stronger effect = lower value 0.98 | locus YIL073C, strain SPO22, stronger effect = lower value 0.91 | locus YIL125W, strain kgd1, stronger effect = lower value 1 | locus YIR030C, strain dcg1, stronger effect = lower value 0.991 | locus YJL092W, strain hpr5, stronger effect = lower value 0.998 | locus YJL095W, strain BCK1 (second series), stronger effect = lower value 0.981 | locus YJL095W, strain BCK1, stronger effect = lower value 0.944 | locus YJL115W, strain asf1, stronger effect = lower value 0.995 | locus YJL129C, strain trk1, stronger effect = lower value 0.915 | locus YJL134W, strain LCB3, stronger effect = lower value 1.02 | locus YJL154C, strain vps35, stronger effect = lower value 1.02 | locus YJL168C, strain set2, stronger effect = lower value 0.994 | locus YJL187C, strain SWE1 (second series), stronger effect = lower value 1
active: locus YAL026C, strain drs2, stronger effect = lower value 0.83 | locus YDR392W, strain spt3, stronger effect = lower value 0.685 | locus YER155C, strain BEM2 (second series), stronger effect = lower value 0.715 | locus YGL253W, strain hxk2, stronger effect = lower value 0.903 | locus YJL164C, strain tpk1, stronger effect = lower value 0.907
